# Reference: PubChem BioAssay AID1159580 (chemical genetic matrix, 2015)
# About 2,000 (36%) of roughly 5,500 compounds were called active. Another 18% or so got no clear call; they are omitted. Some of the results follow. A number with no mark means an inactive call. Rule as the data show it: active = normalized growth mostly below about 0.91 (no sharp cut-off); inconclusive = no clear call, values can overlap the other calls; inactive = mostly above about 0.92.
# Assay: chemical genetic growth profiling, strain panel (AID 1159580);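 also: tested at 20 µM; growth read once vehicle control cultures reached saturation at 30 °C; 1 = growth at the plate median or of vehicle wells; lower values mean less growth of the strain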
# Details: growth OD
smiles,measurement,setting,value
CC1(C)C(C(Cl)Cl)C2(Cl)C(Cl)C(Cl)C1(Cl)C2(Cl)Cl (centres undefined),normalized growth,"S. cerevisiae deletion strains, locus YJR043C, strain POL32, hits give low values",0.978
same,normalized growth,"S. cerevisiae deletion strains, locus YJR075W, strain HOC1, hits give low values",0.985
same,normalized growth,"S. cerevisiae deletion strains, locus YKL009W, strain mrt4, hits give low values",0.965
same,normalized growth,"S. cerevisiae deletion strains, locus YKL068W, hits give low values",0.983
same,normalized growth,"S. cerevisiae deletion strains, locus YKL085W, strain MDH1 (second series), hits give low values",0.973
same,normalized growth,"S. cerevisiae deletion strains, locus YKL085W, strain MDH1, hits give low values",0.973
same,normalized growth,"S. cerevisiae deletion strains, locus YKL160W, strain elf1, hits give low values",0.969
same,normalized growth,"S. cerevisiae deletion strains, locus YKL190W, strain CNB1, hits give low values",0.997
same,normalized growth,"S. cerevisiae deletion strains, locus YKR001C, strain vps1, hits give low values",0.964
same,normalized growth,"S. cerevisiae deletion strains, locus YKR026C, strain gcn3, hits give low values",0.989
same,normalized growth,"S. cerevisiae deletion strains, locus YKR091W, strain srl3, hits give low values",0.985
same,normalized growth,"S. cerevisiae deletion strains, locus YLL001W, strain dnm1, hits give low values",0.994
same,normalized growth,"S. cerevisiae deletion strains, locus YLL026W, hits give low values",0.981
same,normalized growth,"S. cerevisiae deletion strains, locus YLL041C, strain sdh2, hits give low values",0.989
same,normalized growth,"S. cerevisiae deletion strains, locus YLR027C, strain aat2, hits give low values",0.97
same,normalized growth,"S. cerevisiae deletion strains, locus YLR039C, strain RIC1, hits give low values",0.883
same,normalized growth,"S. cerevisiae deletion strains, locus YLR058C, strain SHM2, hits give low values",0.983
same,normalized growth,"S. cerevisiae deletion strains, locus YLR102C, strain apc9, hits give low values",0.979
same,normalized growth,"S. cerevisiae deletion strains, locus YLR221C, strain rsa3, hits give low values",0.961
same,normalized growth,"S. cerevisiae deletion strains, locus YLR258W, strain gsy2, hits give low values",0.975
same,normalized growth,"S. cerevisiae deletion strains, locus YLR262C, strain YPT6 (second series), hits give low values",0.817 (active)
same,normalized growth,"S. cerevisiae deletion strains, locus YLR262C, strain YPT6, hits give low values",0.884
same,normalized growth,"S. cerevisiae deletion strains, locus YLR268W, strain sec22, hits give low values",0.97
same,normalized growth,"S. cerevisiae deletion strains, locus YLR320W, strain mms22, hits give low values",0.878
same,normalized growth,"S. cerevisiae deletion strains, locus YLR330W, strain CHS5, hits give low values",0.991
same,normalized growth,"S. cerevisiae deletion strains, locus YLR342W, strain FKS1 (second series), hits give low values",0.913
same,normalized growth,"S. cerevisiae deletion strains, locus YLR342W, strain FKS1, hits give low values",0.964
same,normalized growth,"S. cerevisiae deletion strains, locus YLR357W, strain rsc2, hits give low values",0.993
same,normalized growth,"S. cerevisiae deletion strains, locus YLR370C, strain arc18, hits give low values",0.991
same,normalized growth,"S. cerevisiae deletion strains, locus YLR371W, strain rom2, hits give low values",0.968
same,normalized growth,"S. cerevisiae deletion strains, locus YLR384C, strain iki3, hits give low values",0.974
same,normalized growth,"S. cerevisiae deletion strains, locus YLR418C, strain cdc73, hits give low values",0.879
same,normalized growth,"S. cerevisiae deletion strains, locus YML016C, strain PPZ1, hits give low values",0.986
same,normalized growth,"S. cerevisiae deletion strains, locus YML032C, strain rad52, hits give low values",0.956
same,normalized growth,"S. cerevisiae deletion strains, locus YML120C, strain ndi1, hits give low values",0.983
same,normalized growth,"S. cerevisiae deletion strains, locus YML124C, strain tub3, hits give low values",0.976
same,normalized growth,"S. cerevisiae deletion strains, locus YMR058W, strain fet3, hits give low values",0.991
same,normalized growth,"S. cerevisiae deletion strains, locus YMR078C, strain ctf18, hits give low values",0.953
same,normalized growth,"S. cerevisiae deletion strains, locus YMR125W, strain sto1, hits give low values",0.995
same,normalized growth,"S. cerevisiae deletion strains, locus YMR129W, hits give low values",0.972
same,normalized growth,"S. cerevisiae deletion strains, locus YMR205C, strain PFK2, hits give low values",0.883
same,normalized growth,"S. cerevisiae deletion strains, locus YMR223W, strain ubp8, hits give low values",0.963
same,normalized growth,"S. cerevisiae deletion strains, locus YMR231W, strain pep5, hits give low values",0.977
same,normalized growth,"S. cerevisiae deletion strains, locus YMR263W, strain SAP30, hits give low values",0.988
same,normalized growth,"S. cerevisiae deletion strains, locus YMR307W, strain GAS1, hits give low values",0.967
same,normalized growth,"S. cerevisiae deletion strains, locus YNL067W, strain RPL9B, hits give low values",0.993
same,normalized growth,"S. cerevisiae deletion strains, locus YNL071W, strain lat1, hits give low values",0.834 (active)
same,normalized growth,"S. cerevisiae deletion strains, locus YNL128W, strain TEP1, hits give low values",0.992
same,normalized growth,"S. cerevisiae deletion strains, locus YNL153C, strain GIM3, hits give low values",0.988
same,normalized growth,"S. cerevisiae deletion strains, locus YNL209W, strain ssb2, hits give low values",0.979
same,normalized growth,"S. cerevisiae deletion strains, locus YNL233W, strain BNI4, hits give low values",0.999
same,normalized growth,"S. cerevisiae deletion strains, locus YNL248C, strain rpa49, hits give low values",0.99
same,normalized growth,"S. cerevisiae deletion strains, locus YNL250W, strain rad50, hits give low values",0.95
same,normalized growth,"S. cerevisiae deletion strains, locus YNL271C, strain bni1, hits give low values",0.975
same,normalized growth,"S. cerevisiae deletion strains, locus YNL298W, strain CLA4, hits give low values",0.958
same,normalized growth,"S. cerevisiae deletion strains, locus YNL307C, strain MCK1, hits give low values",0.778 (active)
same,normalized growth,"S. cerevisiae deletion strains, locus YNL322C, strain KRE1 (second series), hits give low values",0.979
same,normalized growth,"S. cerevisiae deletion strains, locus YNL322C, strain KRE1, hits give low values",0.987
same,normalized growth,"S. cerevisiae deletion strains, locus YNR049C, strain mso1, hits give low values",0.985
same,normalized growth,"S. cerevisiae deletion strains, locus YNR052C, strain pop2, hits give low values",0.963
same,normalized growth,"S. cerevisiae deletion strains, locus YOL006C, strain TOP1, hits give low values",0.926
same,normalized growth,"S. cerevisiae deletion strains, locus YOL012C, strain htz1",1.18
same,normalized growth,"S. cerevisiae deletion strains, locus YOL147C, strain pex11, hits give low values",0.973
same,normalized growth,"S. cerevisiae deletion strains, locus YOR001W, strain rrp6, hits give low values",0.995
same,normalized growth,"S. cerevisiae deletion strains, locus YOR061W, strain CKA2, hits give low values",0.992
same,normalized growth,"S. cerevisiae deletion strains, locus YOR069W, strain VPS5, hits give low values",0.985
same,normalized growth,"S. cerevisiae deletion strains, locus YOR070C, strain gyp1, hits give low values",0.991
same,normalized growth,"S. cerevisiae deletion strains, locus YOR080W, strain dia2, hits give low values",0.974
same,normalized growth,"S. cerevisiae deletion strains, locus YOR083W, strain WHI5, hits give low values",0.982
same,normalized growth,"S. cerevisiae deletion strains, locus YOR106W, strain vam3, hits give low values",0.95
same,normalized growth,"S. cerevisiae deletion strains, locus YOR136W, strain idh2, hits give low values",0.978
same,normalized growth,"S. cerevisiae deletion strains, locus YOR144C, strain elg1, hits give low values",0.967
same,normalized growth,"S. cerevisiae deletion strains, locus YOR184W, strain ser1, hits give low values",0.879
same,normalized growth,"S. cerevisiae deletion strains, locus YOR265W, strain rbl2, hits give low values",0.98
same,normalized growth,"S. cerevisiae deletion strains, locus YOR270C, strain vph1, hits give low values",0.922
same,normalized growth,"S. cerevisiae deletion strains, locus YOR290C, strain snf2, hits give low values",0.977
same,normalized growth,"S. cerevisiae deletion strains, locus YOR316C, strain cot1, hits give low values",0.973
same,normalized growth,"S. cerevisiae deletion strains, locus YPL051W, strain arl3, hits give low values",0.937
same,normalized growth,"S. cerevisiae deletion strains, locus YPL055C, strain LGE1, hits give low values",0.981
same,normalized growth,"S. cerevisiae deletion strains, locus YPL078C, strain atp4, hits give low values",0.988
same,normalized growth,"S. cerevisiae deletion strains, locus YPL106C, strain sse1, hits give low values",0.984
same,normalized growth,"S. cerevisiae deletion strains, locus YPL240C, strain hsp82, hits give low values",0.982
same,normalized growth,"S. cerevisiae deletion strains, locus YPL241C, strain CIN2, hits give low values",0.988
same,normalized growth,"S. cerevisiae deletion strains, locus YPR119W, strain clb2, hits give low values",0.973
same,normalized growth,"S. cerevisiae deletion strains, locus YPR141C, strain kar3, hits give low values",0.963
same,normalized growth,"S. cerevisiae deletion strains, locus YPR163C, strain tif3, hits give low values",0.946
same,normalized growth,"S. cerevisiae deletion strains, locus YPR167C, strain met16, hits give low values",0.978
same,normalized growth,"S. cerevisiae deletion strains, strain wtn01, hits give low values",0.966
same,normalized growth,"S. cerevisiae strains, strain wild type, hits give low values",0.986
